Columns and labels:
[1] = system: Proto-oncogene tyrosine-protein kinase receptor Ret (Homo sapiens), P07949 [Y791F]; settings: at 1 µM
[2] = biological target: Macrophage-stimulating protein receptor (Homo sapiens) (UniProt Q04912); settings: at 0.1 µM
[3] = biological target: Macrophage-stimulating protein receptor (Homo sapiens) (UniProt Q04912); settings: at 1 µM
[4] = biological target: Proto-oncogene tyrosine-protein kinase ROS (Homo sapiens) (UniProt P08922); settings: at 0.1 µM
[5] = biological target: Proto-oncogene tyrosine-protein kinase ROS (Homo sapiens) (UniProt P08922); settings: at 1 µM
[6] = biological target: Proto-oncogene tyrosine-protein kinase Src (Homo sapiens) (UniProt P12931); settings: at 0.1 µM
[7] = biological target: Proto-oncogene tyrosine-protein kinase Src (Homo sapiens) (UniProt P12931); settings: at 1 µM
[8] = biological target: Tyrosine-protein kinase Srms (Homo sapiens) (UniProt Q9H3Y6); settings: at 0.1 µM
[9] = biological target: Tyrosine-protein kinase Srms (Homo sapiens) (UniProt Q9H3Y6); settings: at 1 µM
[10] = biological target: Tyrosine-protein kinase SYK (Homo sapiens) (UniProt P43405); settings: at 0.1 µM;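 further: reported percentages are mean inhibition values for SYK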

Sequence of Macrophage-stimulating protein receptor (Homo sapiens) (Q04912 25-304 limits assumed): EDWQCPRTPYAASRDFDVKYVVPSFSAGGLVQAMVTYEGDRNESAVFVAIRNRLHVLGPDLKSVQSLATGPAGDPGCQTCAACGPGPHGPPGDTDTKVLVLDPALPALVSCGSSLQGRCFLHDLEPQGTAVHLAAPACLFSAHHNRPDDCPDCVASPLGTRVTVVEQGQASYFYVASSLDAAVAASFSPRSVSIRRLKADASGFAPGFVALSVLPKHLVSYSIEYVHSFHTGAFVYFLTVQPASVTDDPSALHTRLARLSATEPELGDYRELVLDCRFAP
Sequence of Macrophage-stimulating protein receptor (Homo sapiens) (Q04912 310-1400 limits assumed): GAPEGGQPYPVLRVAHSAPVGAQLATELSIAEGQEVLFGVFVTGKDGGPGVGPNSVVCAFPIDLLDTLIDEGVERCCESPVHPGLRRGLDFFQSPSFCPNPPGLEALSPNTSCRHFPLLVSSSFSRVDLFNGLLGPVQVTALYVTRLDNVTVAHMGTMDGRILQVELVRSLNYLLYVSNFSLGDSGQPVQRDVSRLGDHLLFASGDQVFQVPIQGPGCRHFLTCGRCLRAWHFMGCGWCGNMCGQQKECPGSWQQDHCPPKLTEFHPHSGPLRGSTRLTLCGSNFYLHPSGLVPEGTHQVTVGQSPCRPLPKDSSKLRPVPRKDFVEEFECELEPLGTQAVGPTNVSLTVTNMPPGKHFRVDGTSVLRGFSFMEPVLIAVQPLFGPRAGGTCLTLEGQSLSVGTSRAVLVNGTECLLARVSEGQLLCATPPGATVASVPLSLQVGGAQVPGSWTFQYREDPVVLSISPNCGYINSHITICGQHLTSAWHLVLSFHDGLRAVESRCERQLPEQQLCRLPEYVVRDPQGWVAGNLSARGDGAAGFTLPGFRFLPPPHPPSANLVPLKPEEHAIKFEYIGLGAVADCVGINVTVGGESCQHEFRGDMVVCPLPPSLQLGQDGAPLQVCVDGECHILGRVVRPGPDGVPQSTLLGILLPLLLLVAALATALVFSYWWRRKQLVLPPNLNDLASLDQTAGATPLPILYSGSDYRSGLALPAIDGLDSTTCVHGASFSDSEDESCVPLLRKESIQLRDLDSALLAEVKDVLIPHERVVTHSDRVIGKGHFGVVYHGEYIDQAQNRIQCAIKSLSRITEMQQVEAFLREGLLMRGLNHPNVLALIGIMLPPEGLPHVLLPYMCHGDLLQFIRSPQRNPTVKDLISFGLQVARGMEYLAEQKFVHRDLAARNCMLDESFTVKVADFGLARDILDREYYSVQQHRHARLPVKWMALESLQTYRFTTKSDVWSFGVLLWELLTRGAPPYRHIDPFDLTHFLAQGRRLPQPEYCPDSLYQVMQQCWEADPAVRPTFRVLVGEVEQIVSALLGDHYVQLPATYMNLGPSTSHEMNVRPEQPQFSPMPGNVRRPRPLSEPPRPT
Sequence of Proto-oncogene tyrosine-protein kinase receptor Ret (Homo sapiens), P07949 [Y791F] (P07949 whole entry Y791F): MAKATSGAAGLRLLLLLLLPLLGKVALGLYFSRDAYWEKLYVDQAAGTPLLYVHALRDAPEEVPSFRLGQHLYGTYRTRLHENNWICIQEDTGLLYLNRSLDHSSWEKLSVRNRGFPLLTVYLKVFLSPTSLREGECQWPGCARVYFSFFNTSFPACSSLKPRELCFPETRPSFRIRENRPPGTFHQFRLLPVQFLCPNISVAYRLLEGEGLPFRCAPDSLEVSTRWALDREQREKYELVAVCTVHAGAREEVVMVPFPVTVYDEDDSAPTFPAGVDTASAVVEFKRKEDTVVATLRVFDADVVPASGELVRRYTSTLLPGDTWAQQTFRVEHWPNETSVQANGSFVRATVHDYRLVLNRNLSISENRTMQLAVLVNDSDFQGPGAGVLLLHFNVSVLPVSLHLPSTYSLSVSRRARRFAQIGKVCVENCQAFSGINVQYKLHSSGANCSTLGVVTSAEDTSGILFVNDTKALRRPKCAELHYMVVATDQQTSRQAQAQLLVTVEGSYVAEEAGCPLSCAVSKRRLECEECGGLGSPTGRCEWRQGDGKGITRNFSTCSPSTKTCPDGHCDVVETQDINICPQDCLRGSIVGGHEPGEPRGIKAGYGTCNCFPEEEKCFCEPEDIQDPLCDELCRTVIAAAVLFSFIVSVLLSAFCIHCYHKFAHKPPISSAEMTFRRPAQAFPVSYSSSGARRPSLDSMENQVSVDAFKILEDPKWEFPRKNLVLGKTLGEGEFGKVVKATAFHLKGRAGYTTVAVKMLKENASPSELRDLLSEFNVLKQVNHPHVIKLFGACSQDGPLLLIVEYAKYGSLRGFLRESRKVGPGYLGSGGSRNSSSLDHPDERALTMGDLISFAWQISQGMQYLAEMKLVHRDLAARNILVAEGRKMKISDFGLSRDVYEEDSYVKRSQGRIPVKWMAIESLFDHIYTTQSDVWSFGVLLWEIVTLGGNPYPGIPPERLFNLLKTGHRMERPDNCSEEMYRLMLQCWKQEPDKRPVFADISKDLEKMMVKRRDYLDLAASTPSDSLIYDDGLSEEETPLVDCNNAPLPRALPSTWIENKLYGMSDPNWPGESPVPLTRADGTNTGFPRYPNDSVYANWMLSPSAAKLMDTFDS
Sequence of Tyrosine-protein kinase Srms (Homo sapiens) (Q9H3Y6 whole entry): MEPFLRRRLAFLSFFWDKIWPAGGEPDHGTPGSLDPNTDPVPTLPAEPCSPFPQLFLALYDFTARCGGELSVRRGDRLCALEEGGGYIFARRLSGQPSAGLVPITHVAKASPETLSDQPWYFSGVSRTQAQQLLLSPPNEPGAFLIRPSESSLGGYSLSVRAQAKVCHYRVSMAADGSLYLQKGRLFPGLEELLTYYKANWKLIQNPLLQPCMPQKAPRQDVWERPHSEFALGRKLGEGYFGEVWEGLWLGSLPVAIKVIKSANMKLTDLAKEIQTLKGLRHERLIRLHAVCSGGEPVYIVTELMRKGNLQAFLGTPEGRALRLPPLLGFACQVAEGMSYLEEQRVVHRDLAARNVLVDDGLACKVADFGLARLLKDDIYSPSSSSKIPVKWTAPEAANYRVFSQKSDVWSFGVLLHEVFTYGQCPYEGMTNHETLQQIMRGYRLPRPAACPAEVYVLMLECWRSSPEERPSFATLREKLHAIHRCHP
Sequence of Proto-oncogene tyrosine-protein kinase Src (Homo sapiens) (P12931 2-536 limits assumed): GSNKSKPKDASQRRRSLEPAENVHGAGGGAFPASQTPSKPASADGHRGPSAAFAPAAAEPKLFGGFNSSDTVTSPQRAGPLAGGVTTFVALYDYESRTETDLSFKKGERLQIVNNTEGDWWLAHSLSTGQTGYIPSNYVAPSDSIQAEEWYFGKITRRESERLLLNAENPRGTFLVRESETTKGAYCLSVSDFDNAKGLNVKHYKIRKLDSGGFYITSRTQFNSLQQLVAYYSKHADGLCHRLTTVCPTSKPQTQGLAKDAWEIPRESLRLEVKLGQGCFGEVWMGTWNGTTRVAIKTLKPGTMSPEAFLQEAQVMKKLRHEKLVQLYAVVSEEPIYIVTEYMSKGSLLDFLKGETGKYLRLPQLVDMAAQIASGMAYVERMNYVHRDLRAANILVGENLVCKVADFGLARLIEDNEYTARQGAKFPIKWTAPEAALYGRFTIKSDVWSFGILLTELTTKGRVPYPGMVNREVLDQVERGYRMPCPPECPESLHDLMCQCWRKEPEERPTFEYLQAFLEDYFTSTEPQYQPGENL

Row | Structure (SMILES) | inhibition [1] | inhibition [2] | inhibition [3] | inhibition [4] | inhibition [5] | inhibition [6] | inhibition [7] | inhibition [8] | inhibition [9] | inhibition [10]
1 | CCCN(CCS(C)(=O)=O)Cc1ccc(-c2ccc3ncnc(Nc4ccc(OCc5cccc(F)c5)c(Cl)c4)c3c2)o1 | 2.22% | 2.96% | 4.1% | 2.72% | 6.67% | 3.8% | 6.22% | 1.1% | 2.29% | -1.64%
2 | COc1ccc(-c2cc3c(N)ncnc3o2)cc1 | 4.56% | -4.17% | -1.06% | 2.19% | 4.11% | -1.14% | 7.59% | 1.52% | 3.06% | 0.62%
3 | Nc1nc(-c2cccc(Cl)c2)c(-c2ccc3ncccc3n2)s1 | 15.2% | 4.75% | 10.5% | 6.74% | 11.4% | 4.18% | 13.6% | -1.79% | -1.08% | -2.15%
4 | CCN1CCC(CC(=O)Nc2n[nH]c3nnc(-c4cccc(F)c4F)cc23)CC1 | 6.9% | -3.31% | 1.81% | 1.13% | 3.93% | 5.1% | 0.53% | -0.09% | 0.68% | -0.02%
5 | COc1cccc(-n2ncc3c(N/N=C/c4ccc(F)cc4)ncnc32)c1 | 18.6% | 3.4% | 13.7% | 3.85% | 8.02% | 14.6% | 49.2% | -1.01% | 3.9% | -4.34%
6 | COc1ccc(-c2nn3ncccc3c2-c2ccnc(Nc3ccc4c(c3)OCCO4)n2)cc1 | 56.2% | -3.38% | 8.88% | 6.79% | 21.9% | 7.57% | 51.7% | 0.02% | 0.99% | 1.19%
7 | CCn1c(-c2nonc2N)nc2c(C#CC(C)(C)O)ncc(OC3CCNCC3)c21 | 17.1% | -2.24% | 0.48% | 7.34% | 6.9% | 7.32% | 11.4% | 0.02% | 1.37% | 2.08%
8 | CC(C)COC(=O)c1ccc2c(c1)/C(=C/Nc1ccc(S(N)(=O)=O)cc1)C(=O)N2 | 69.9% | -0.4% | 16.7% | 1.71% | 15.3% | 2.28% | 39.5% | 5.32% | 3.32% | 4.14%
9 | CCNC(=O)O[C@H]1CN[C@H](C#Cc2cc3ncnc(Nc4ccc(OCc5cccc(F)c5)c(Cl)c4)c3s2)C1 | 2.83% | 3.96% | 3.52% | 4.68% | 3.52% | 0.25% | 6.91% | -0.91% | -2.79% | -1.96%
10 | N#Cc1c(NC(=O)CN2CCOCC2)sc2c1CCCC2 | 8.63% | -0.19% | 6.37% | 6.7% | 13% | -1.56% | 7.9% | -1.35% | 0.73% | -0.42%
11 | CC(=O)Nc1cccc(C#Cc2cncnc2Nc2ccc(OCc3cccc(F)c3)c(Cl)c2)c1 | 13.3% | 0.77% | 4.22% | 7.46% | 12.2% | 10.8% | 6.18% | 2.87% | 0.23% | 3.21%
12 | COc1cc(Nc2nccc(Nc3ccc4c(C)n[nH]c4c3)n2)cc(OC)c1OC | 82.4% | 6.16% | 34.4% | 40.6% | 70% | 68.4% | 92.1% | 4.33% | 12.6% | -1.75%
13 | COc1cc2ncn(-c3cc(OCc4ccccc4C(F)(F)F)c(C(=O)N(C)C)s3)c2cc1OC | 23.4% | 1.82% | -1.06% | 1.8% | 2.67% | 0.91% | 3.6% | 1.16% | 1.35% | 4.44%
14 | NS(=O)(=O)c1ccc(Nc2ncc(-c3ccccc3)o2)cc1 | 7.3% | 4% | 6.45% | 3.2% | 13.1% | 1.97% | 18.3% | -0.76% | 0.22% | 3.95%
15 | CCc1nn2ncccc2c1-c1ccnc(NC2CC2)n1 | 6.92% | 6.26% | 6.01% | 4.86% | 5.32% | 6.38% | 7.08% | 1.77% | 1.02% | 0.63%
16 | Fc1ccc(-c2nn3ncccc3c2-c2ccnc(Nc3ccc4c(c3)OCCO4)n2)cc1 | 65.8% | -2.95% | 4.64% | 4.11% | 10.9% | 40.2% | 83.9% | -0.06% | 9.83% | -5.37%
17 | Fc1cccc(COc2ccc(Nc3ncnc4sc(-c5ccco5)cc34)cc2Cl)c1 | 6.83% | -0.84% | 3.24% | 1.53% | 8.29% | 7.3% | 6.58% | -3.52% | -1.36% | -3.2%

From ChEMBL document CHEMBL1961873, “Compounds: GSK PKIS; Assays: Nanosyn kinase panel” (2012)
